Several values for one entry are separate records, joined by “and”; a condition that tells them apart may be missing. Equal entries are not always repeated. Compounds without any hit were thinned out: in the full panel of roughly 83,000, 20% have a hit.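 Percent growth is the endpoint: 0 to 100 indicates growth inhibition (40 means 60% inhibition), 0 means no net growth, and negative values indicate cell death.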 Values without a mark were called inactive. Activity calls are given as the source filed them. Rule for the calls: active = growth percent below 10; inactive = the rest.

Among the test systems are MDA-MB-435 melanoma; SW-620 colon; MCF7 breast; HCT-116 colon; HCC-2998 colon; KM12 colon; BT-549 breast; T-47D breast.
Test in all cases: NCI-60 one-dose screen, 48 h (100 = growth as untreated, 0 = no growth, -100 = all killed)
Holding throughout (details): 10 µM unless noted

In the case of `O=[N+]([O-])c1ccc(Oc2ccccc2Cl)c([N+](=O)[O-])c1`, the growth in the test on MDA-MB-435 melanoma is 81.5%; in the test with SW-620 colon, 39.9%; in the test on MCF7 breast it was 89.4%; in the test with HCT-116 colon, 88.2%; with HCC-2998 colon it was 112%; in the test with KM12 colon, 89.2%.

In the case of `CC(=O)N1CC(=O)NC1=S`, the growth with BT-549 breast is 103%; in the test on MDA-MB-435 melanoma, 98.3%; in the test on SW-620 colon, 102%; with MCF7 breast it was 94.1%; with HCT-116 colon, 102%; in the test with HCC-2998 colon, 95%. Besides, in the test on KM12 colon, the growth is 103%.

In the case of `Oc1ccccc1N=Cc1ccccc1`, the growth was 79.7% in the test with BT-549 breast; 87% in the test on MDA-MB-435 melanoma; 85.1% with SW-620 colon; 74.3% in the test on MCF7 breast; 69.4% in the test with HCT-116 colon; 100% in the test with HCC-2998 colon. In addition, the growth in the test with KM12 colon is 74.1%.

`Nc1ccc(C(=O)/C=C/c2ccccc2)cc1`: the growth with BT-549 breast is 61.1%; in the test with MDA-MB-435 melanoma, 96.8%; in the test with SW-620 colon, 103%; with MCF7 breast it was 73.3%; in the test on HCT-116 colon, 60.3%; in the test with HCC-2998 colon, 100%. For the same molecule, the growth with KM12 colon was 74.2%.

In the case of `CC(C)(C)CC(C)(C)c1ccc(OCCOCCSC(=N)N)cc1`, the growth in the test on BT-549 breast was 28%; in the test on MDA-MB-435 melanoma, -64.8% (active); in the test with SW-620 colon it was -2.39% (active); in the test on MCF7 breast it was 4.55% (active); in the test with HCT-116 colon it was -65% (active); in the test on HCC-2998 colon, -32.3% (active). Moreover, the growth with KM12 colon was 36.9%.

Take `Oc1ccc2ccccc2c1N=Nc1ccccn1`: the growth is 12.7% in the test with T-47D breast; 49.9% in the test on MDA-MB-435 melanoma; 0.0702% (active) in the test on MCF7 breast; 45.2% with HCC-2998 colon; 34.4% in the test on KM12 colon.

Consider `CC1(C)CCC[C@]2(C)[C@@H](C=O)C(C=O)=CC[C@@H]12`, for which the growth with MCF7 breast is -13.9% [100 µM] (active) and -1.67% [100 µM] (active).

As for `CCSc1nc2ccccc2o1`, the growth in the test with T-47D breast was 106%; in the test with MDA-MB-435 melanoma, 111%; with SW-620 colon it was 106%; in the test on MCF7 breast it was 99.5%; in the test on HCC-2998 colon, 117%; in the test on KM12 colon, 108%.

Consider `NNc1cccc([N+](=O)[O-])c1`, for which the growth in the test on BT-549 breast is 93.6%; with MDA-MB-435 melanoma, 86.8%; with SW-620 colon it was 63.2%; in the test on MCF7 breast, 106%; in the test on HCT-116 colon, 70.4%; in the test on HCC-2998 colon, 110%. For the same molecule, the growth with KM12 colon is 52.5%.

On to `CCOC(=O)C1=C(C(=O)c2ccccc2)C(c2cccc([N+](=O)[O-])c2)C(C(=O)c2ccccc2)=C(C(=O)OCC)N1`, for which the growth was 89.9% with BT-549 breast; 91.6% with MDA-MB-435 melanoma; 70.2% with SW-620 colon; 13% in the test on MCF7 breast; 37.5% in the test with HCT-116 colon; 105% in the test on HCC-2998 colon. The growth in the test on KM12 colon is 75.8%.

Take `O=C(Cc1nc2cc(Cl)c(Cl)cc2nc1CC(=O)c1cccnc1)c1cccnc1`: the growth in the test on BT-549 breast is 2.99% (active); with MDA-MB-435 melanoma, 75.9%; with SW-620 colon, 90.3%; in the test on MCF7 breast it was 29.6%; in the test with HCT-116 colon, 52.7%; with HCC-2998 colon, 115%. In addition, the growth in the test with KM12 colon is 85.9%.

With `CC(=O)Nc1ccc(C(=O)CCl)cc1`, the growth is 58.6% in the test with BT-549 breast; 14.4% with MDA-MB-435 melanoma; -16.6% (active) in the test on SW-620 colon; 3.18% (active) in the test on MCF7 breast; 32.3% with HCT-116 colon; 102% with HCC-2998 colon. Moreover, the growth in the test on KM12 colon is 85.7%.

For the molecule `Oc1ccc(Cl)cc1Cc1cc(Cl)ccc1O`, the growth with BT-549 breast was 37.1%; in the test on MDA-MB-435 melanoma it was 36.7%; with SW-620 colon, 26.9%; in the test on MCF7 breast it was 31.9%; with HCT-116 colon it was 2.45% (active); with HCC-2998 colon, 50.7%. The growth in the test with KM12 colon was 72.5%.

As for `CCOC(=O)c1c(C)[nH]c2ccc(O)cc12`, the growth in the test with MDA-MB-435 melanoma is 100%; with SW-620 colon, 105%; with MCF7 breast, 83.4%; in the test on HCT-116 colon it was 103%; in the test on HCC-2998 colon, 107%; in the test on KM12 colon, 86.4%.

In the case of `CC1CC(C)(C)OB(OC(C)CC(C)(C)OB2OC(C)CC(C)(C)O2)O1` (configuration not stated), the growth is 77.7% in the test on BT-549 breast; 107% in the test on MDA-MB-435 melanoma; 117% with SW-620 colon; 96.6% in the test with MCF7 breast; 99.9% in the test with HCT-116 colon; 93.3% in the test on HCC-2998 colon. Also, the growth with KM12 colon was 101%.

With `N#C/C(=N\Nc1ccc(Cl)cc1)C(=O)C1CC1`, the growth is 40.2% in the test on BT-549 breast; 41% with MDA-MB-435 melanoma; 63.1% in the test on SW-620 colon; 51.7% with MCF7 breast; 63.9% in the test with HCT-116 colon; 72.1% with HCC-2998 colon. The growth in the test with KM12 colon was 56.2%.

Consider `C=C1C(=O)C2=CC1CCC(=O)C1(C)CCC(OC(C)=O)C(C)(C)C1CC2O` (configuration not stated), for which the growth in the test with MCF7 breast was -80.9% [100 µM] (active) and -63.1% [100 µM] (active).

On to `Nc1nc(-c2ccccc2)nc(N)c1N=O`, for which the growth with BT-549 breast is 56.3%; in the test on MDA-MB-435 melanoma, 46.7%; in the test with SW-620 colon, 1.65% (active); in the test on MCF7 breast it was 33%; in the test on HCT-116 colon it was 51.6%; with HCC-2998 colon, 103%. Also, the growth in the test on KM12 colon was 58.8%.

Turning to `CN(C)CC(C)(CN(C)C)C(=O)/C=C/c1c(Cl)cccc1Cl`, the growth with BT-549 breast was 51.1%; in the test with MDA-MB-435 melanoma it was 13.1%; with SW-620 colon, 4.63% (active); in the test on MCF7 breast it was -60.9% (active); with HCT-116 colon it was -41.2% (active); with HCC-2998 colon, 37.2%. Moreover, in the test on KM12 colon, the growth is -25.7% (active).

Regarding `O=C/C=C/c1ccc([N+](=O)[O-])cc1`, the growth in the test on BT-549 breast was 116%; with MDA-MB-435 melanoma it was 108%; in the test with SW-620 colon it was 106%; in the test on MCF7 breast it was 90.3%; with HCT-116 colon, 80.6%; in the test with HCC-2998 colon it was 95.8%. Besides, the growth in the test on KM12 colon was 101%.

On to `O=C(Cc1nc2cc(Cl)c(Cl)cc2nc1CC(=O)c1ccccc1)c1ccccc1`, for which the growth was 52% in the test with BT-549 breast; 67.4% in the test on MDA-MB-435 melanoma; 92.6% in the test on SW-620 colon; 9.51% (active) in the test with MCF7 breast; 56.8% in the test with HCT-116 colon; 92.8% in the test on HCC-2998 colon. The growth in the test on KM12 colon was 77.3%.

As to `O=C(/C(Cl)=N/O)c1ccc(-c2ccccc2)cc1`, the growth with BT-549 breast was 94.7%; in the test on MDA-MB-435 melanoma, 114%; with SW-620 colon, 110%; with MCF7 breast, 89.5%; in the test on HCC-2998 colon, 105%; in the test with KM12 colon, 108%.

`c1ccc(-c2cc3cc4ccccc4cn3c2)cc1`: the growth is 91.4% in the test on MDA-MB-435 melanoma; 89.9% in the test with SW-620 colon; 88.8% with MCF7 breast; 88% with HCT-116 colon; 121% in the test with HCC-2998 colon; 86.2% in the test on KM12 colon.

The values above are taken from PubChem BioAssay (NCI).
